Test results as given in PubChem BioAssay AID504892 (The Scripps Research Institute Molecular Screening Center, 2011).
Values without a mark were called inactive. The source made the active and inactive calls. How the calls were made is not given here.

Molecular target: sn-1-specific diacylglycerol lipase ABHD11 (Homo sapiens) (UniProt Q8NFV4)
Assay: ABHD11 inhibitors, late-stage follow-up, gel-based ABPP, fluorescence, human isoform (AID 504892)
Details: human ABHD11 proteome; at 20 µM (top of the series) unless noted

sn-1-specific diacylglycerol lipase ABHD11 (Homo sapiens), sequence (Q8NFV4 whole entry, looked up, canonical isoform): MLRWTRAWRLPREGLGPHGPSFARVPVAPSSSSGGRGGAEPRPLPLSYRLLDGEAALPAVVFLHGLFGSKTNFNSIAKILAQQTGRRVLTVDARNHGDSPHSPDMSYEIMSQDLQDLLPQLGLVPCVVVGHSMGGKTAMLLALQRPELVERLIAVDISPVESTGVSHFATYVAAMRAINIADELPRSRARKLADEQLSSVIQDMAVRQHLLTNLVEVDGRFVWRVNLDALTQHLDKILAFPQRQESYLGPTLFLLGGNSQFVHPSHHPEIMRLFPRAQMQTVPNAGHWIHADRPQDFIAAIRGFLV

| SMILES | inhibition |
| --- | --- |
| CCC1CCCCN1C(=O)Oc1ccc([N+](=O)[O-])cc1 (configuration not stated) | 0% |
| CCC1CCCCN1C(=O)n1ncc(C(O)(c2ccccc2)c2ccccc2)n1 (configuration not stated) | 100% [at 0.15 µM] (active) |
